# Epigenetic derep: epigenetic control regulation, reporter derepression. murine LDR cells, GFP reporter derepression, 30 h. Potency, µM (titrated, usually from 53.9 µM), for the others: top-dose GFP activation, hits mostly activators. 280,000 compounds, 0.2% hits; also: % of control where 0% means no effect; nearly all actives have a fitted effect of over 60% in size
#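 Murine LDR cells bearing a silenced CMV-driven GFP reporter were exposed to compound for 30 h at 37 C. After PBS washes, GFP-positive cells (20-120 um objects) counted by laser-scanning microplate cytometry.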
# PINK1 expr mod: changes PINK1 expression; Potency, µM (series often up to 76.6 µM), for inactives: at the highest dose activation (PINK1 increase), most hits filed as activators; PINK1 immunofluorescence, high-content cytometry, 24 h; 410,000 compounds, 0.2% hits; active = well fitted activation curve with a large enough effect; inconclusive = small, poorly fitted or top-dose-only effect; cell line not stated here; also: % of control where 0% means no effect; nearly all actives have a fitted effect of over 65% in size
#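 Cells are seeded, rested 12 hours, then given compound at five concentrations or DMSO for 24 hours. After fixation, blocking and antibody staining, PINK1 amount and mitochondrial localization are scored; CCCP serves as control.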
# VP16 counter: Gal4-VP16 reporter inhibition counter-screen; Drosophila S2 Gal4-VP16 UAS-luciferase, luminescence, 20 h; Potency, µM (top dose mostly 53.6 µM), for the others: at the highest dose activity, negative = inhibition, hits mostly inhibitors; 310,000 compounds, 3.5% hits; AID 2546;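 also: Gal4-VP16 expression switched on by copper sulfate through the metallothionein promoter; % is scaled to controls: 0 for no effect and ±100 for the full control effect; nearly all actives have a fitted effect of over 50% in size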
# Sfp inh: blocks B. subtilis Sfp PPTase activity | Q9F4F7 | Biochemical Sfp PPTase activity, qHTS | Potency, µM, for inactives: largest response in the series, negative = inhibition, hits mostly inhibitors | 310,000 compounds, 3.5% hits | AID 1490;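 also: the enzyme is Sfp with the accession as filed and its product quenches rhodamine fluorescence; 0% = enzyme reaction without inhibitor and -100% = no enzyme wells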
#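 After 15 min at room temperature with compound, 15 nM Sfp received 5 uM rhodamine-CoA plus 12.5 uM BHQ-2-ybbR (50 mM Hepes pH 7.6, 10 mM MgCl2). Rate came from the fluorescence difference over 30 min, ex 525/em 598 nm.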
# RORg inh: inhibitors of mouse ROR gamma transcriptional activity | 310,000 compounds, 5.4% hits | Drosophila S2 Gal4-RORgamma UAS-luciferase reporter, 20 h | Potency, µM (doses to about 53.6 µM), for inactives: top-dose activity change, negative = inhibition, hits mostly inhibitors | AID 2551 | P51450; also: % is scaled to controls: 0 for no effect and ±100 for the full control effect; nearly all actives have a fitted effect of over 60% in size
#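 Schneider cells (Drosophila), stable Gal4 DBD–ROR gamma + UAS-luc; 1 hr cmpd preincubation; Cu2+ induction 700 uM final; 20 hr ambient; luminescence.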
# ClpP mod: qHTS Assay for Activators of ClpP; ATP-dependent Clp protease proteolytic subunit (Bacillus subtilis (strain 168)), P80244; purified B. subtilis ClpP, FRET peptide cleavage, 20 min; Potency, µM (highest dose often 57.5 µM), for inactives: top-dose activity change, negative = active; 340,000 compounds, 1.9% hits; active = well fitted falling curve with a large enough effect; inconclusive = small, poorly fitted or top-dose-only effect; inactive = no such curve, though single readings can be large or run the other way; also: the source files actives as falling curves though it sought activators and does not explain the sign; nearly all actives have a fitted effect of over 65% in size
#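 Purified B. subtilis ClpP, 10 microg/mL final in Tris/HCl pH8 with KCl, BSA, glycerol and Tween-20, cleaved an Abz/nitrotyrosine-quenched decapeptide. Fluorescence (ex 320, em 430) was read at 0 and 20 min at room temperature. Delta was normalized to 5.8 microM ADEP and DMSO/no-enzyme controls.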
# Starred values were filed as active, the others as inactive; u = inconclusive; x = no result shown; [ ] = remark or other dose. Compounds with a hit are over-represented: about 8.1% of the library has one in this group of screens. Unless noted, calls follow the shape of the dose curve; as a rule, active = well fitted curve in the direction sought with a large enough effect; inconclusive = small, poorly fitted or top-dose-only effect, or another doubt; inactive = no such curve, though single readings can be large; an effect the other way counts as inactive or inconclusive. Potency is read from the fitted curve at half-maximal effect.
SMILES,Epigenetic derep,PINK1 expr mod,VP16 counter,Sfp inh,RORg inh,ClpP mod
CC(C)c1ccc(NC(=O)Cn2nnc(C(=O)NCc3cccs3)c2N)cc1,-3.5%,2.1%,x,x,x,-1.3%
FC(F)(F)c1cccc(Oc2nc(-c3ccccc3)nnc2C(F)(F)F)c1,2.0%,6.7%,-10.6%,-11.1%,19.8%,1.3%
O=C(COC(=O)c1ccccc1OCc1cccc(Br)c1)Nc1ccc(Br)cc1,x,0.7%,x,x,x,-4.5%
Cn1nnnc1SCCNCc1cc(Br)ccc1OCc1ccccc1Cl,0.8%,19.2%,x,x,x,0.4%
COc1cc(Cn2c(=O)sc3ccccc32)ccc1OCCC(C)C,3.8%,-0.1%,x,x,x,-4.7%
CCC(=O)N1c2ccccc2CC1C(=O)NCc1ccccc1Cl (stereo not drawn),-4.0%,11.0%,x,x,x,-0.7%
Cc1sc2nc3ccc(N4CCCC4)nn3c(=O)c2c1C,2.4%,3.9%,7.4%,25.1µM*,3.3%,-27.7%
CC(=O)Cn1ncc(Br)c(Br)c1=O,-2.3%,0.5%,0.4%[10 µM],-3.3%,11.2µM*,x
O=C(CNCc1cccnc1)Nc1cc(C(F)(F)F)ccc1N1CCOCC1,0.0%,0.2%,-11.2%,56.2µM*,4.0%,-5.6%
COc1ccc(NC(=O)c2sc3nc4c(cc3c2N)CN(Cc2ccccc2)CC4)cc1OC,17.8µM*,4.4%,x,x,x,0.4%
O=C(O)c1ccc2ccc3ccccc3c2c1,x,-0.9%,x,x,x,-6.5%
COc1ccc(/C=C/C(=O)OCC(=O)NCc2ccco2)cc1OC,-1.9%,10.2%,-3.5%,19.3%,20.6%,-2.0%
CC1(C)CC(=O)c2cc(-c3nc(-c4ccc(Cl)cc4)cs3)c(=O)n(-c3ccc(F)cc3)c2C1,-1.8%,0.0%,x,x,x,39.8µM*
O=C(NNc1nc2ccccc2nc1C(F)(F)F)c1ccccc1,-0.9%,-1.0%,15.8µM*,19.8%,7.94µM*,-2.1%
COc1ccc(NS(=O)(=O)c2cccc(C(=O)NNC(=O)c3cncc(Br)c3)c2)cc1,x,2.1%,x,x,x,28.2µM*
CCOC(=O)c1sc(=S)n(-c2ccccc2)c1N,2.0%,-1.0%,-11.3%,u,-12.3%,-1.5%
CCc1ccc(OCC(=O)Nc2ncn[nH]2)c(Br)c1,-1.1%,-2.1%,x,x,x,0.2%
CCOC(=O)c1c(-c2ccc(F)cc2)csc1/N=C/N(C)C,-2.0%,-0.2%,-15.3%,6.9%,6.1%,25.1µM*
CCN(Cc1ccncc1)Cc1c(O)ccc2cc(Br)ccc12,1.3%,-2.1%,u,44.7µM*,u,x
COc1ccc(-n2cc(-c3ccccc3)c3c(N4CCCC(C)C4)ncnc32)cc1 (stereo not drawn),0.0%,2.5%,x,x,x,-13.5%
COc1ccc(CNC(=O)c2sc(=S)n(-c3ccccc3)c2N)cc1,-1.8%,4.4%,9.2%,25.1µM*,-2.8%,x
Cn1c(CNC(=O)CSc2n[nH]c(-c3ccccc3)n2)nc2ccccc21,3.2%,2.1%,x,x,x,-1.4%
CCC(=O)c1ccc(OCC(=O)O)cc1,0.5%,-0.3%,0.9%,3.1%,-2.5%[10 µM],0.1%
COc1cc2c(cc1OC)C(c1ccc(N(C)C)cc1)CC(=O)N2 (stereo not drawn),0.9%,-4.3%,-7.9%,-26.6%,-21.8%,10µM*
O=C(NCCc1ccccc1)c1ccc2c(c1)N(Cc1c(F)cccc1Cl)C(=O)CS2,1.1%,0.5%,x,x,x,-2.8%
SMILES,Epigenetic derep,PINK1 expr mod,VP16 counter,Sfp inh,RORg inh,ClpP mod
Oc1c(C=NCc2ccncc2)sc2ccccc12,0.0%,-0.3%,-19.3%,28.2µM*,-41.1%,-10.4%
CC(=O)NS(=O)(=O)c1ccc(NC(=O)CSc2ccc(C)cc2)cc1,0.5%[10.1 µM],0.2%,-9.5%[10 µM],79.4µM*,-19.0%,x
C=CCn1c(N)c(C(=O)NC2CCCCC2)sc1=S,-1.0%,-4.6%[38.3 µM],3.6%,15.8µM*,0.2%,-0.7%
COc1ccc(Nc2nc(C)nc(N)c2S(=O)(=O)c2ccccc2)cc1,10.8%,2.4%,x,x,x,3.9%
CCOc1ccc2nc3cc(NCc4ccc(OC)cc4)ccc3c(N)c2c1,x,0.2%,u,31.6µM*,33.7%,-3.2%
C=CCN(CC=C)c1ccc(/C=C/c2ccnc3ccccc23)cc1,x,-0.6%,x,x,x,-7.4%
CCn1c(C)nc2cc(C(=O)NNC(=S)Nc3ccccc3Cl)ccc21,0.0%,-2.6%,20µM*,12.6%,11.2µM*,u
CCn1c(CNC(=O)Cc2ccc(OC)cc2)n[nH]c1=S,0.0%,0.8%,-12.9%[10 µM],10.1%,-2.8%,x
Nc1cc2c(cc1O)CCCC2,-2.8%,0.8%,0.8%,4.47µM*,u,x
COc1ccc(NC(=O)c2oc3c(c2C)-c2nn(Cc4ccccc4Cl)cc2CC3)cc1OC,1.4%,7.0%,x,x,x,-8.9%
CN=Cc1sc2ccccc2c1O,-0.1%,-2.1%[38.3 µM],6.4%,-2.0%,-1.2%,-0.5%
Cc1nc([N+](=O)[O-])cn1CC(O)c1ccc2c(c1)OCCO2 (stereo not drawn),x,1.0%,x,x,x,-1.3%
CNC(=O)COC(=O)/C=C/c1ccco1,1.1%,1.4%,-10.0%,0.5%,-0.3%,-6.4%
C=CC[C@@H]1C=C[C@H](ON=C(C)C)[C@H](CO)O1,0.0%[10.1 µM],x,-8.4%[10 µM],-5.9%,-8.1%[10 µM],x
CC(C)CNC(=S)NC1CC2CCCC(C1)N2Cc1cccs1 (stereo not drawn),-1.9%,u,-28.2%,10.3%,11.2µM*,-0.9%
O[C@@H]1[C@@H](O)C=C2CCN3Cc4cc5c(cc4[C@H]1C23)OCO5 (stereo partly drawn),x,-0.8%,x,x,x,-3.0%
CCCN1CNC(=S)N(CC2CCCO2)C1 (stereo not drawn),-1.3%,-1.1%,u,-34.1%,u,0.6%
COc1ccc(OC)c(NC(=S)NCc2ccccc2OC)c1,0.9%[10.1 µM],-1.3%,-7.1%[10 µM],4.8%,7.08µM*,x
CN(C)c1ccc(-c2nc(NCc3cccnc3)c3ccccc3n2)cc1,u,0.6%,14.1µM*,u,u,x
COc1cc(-c2ccccc2)nc2ccccc12,-0.8%,0.5%,2.3%,0.4%,-7.8%,-0.4%
COc1ccc(/C=C/C(=O)Nc2nc3n(n2)C(c2ccc(F)cc2)C=C(c2ccccc2)N3)cc1 (stereo not drawn),-2.2%,-1.0%,x,x,x,-10.5%
Nc1c(Cl)ncnc1N/N=C/c1ccc(O)cc1,0.0%,0.6%,12.6µM*,56.2µM*,10µM*,-5.9%
